Sampled rows, rich in hits. Any-hit rate of the full collection: about 2.2%.
APP transl inh: APP translation inhibition. SH-SY5Y APP 5'UTR-luciferase reporter, luminescence. inhibition, % at 2 µM. actives 0.82% (n = 190,000). AID 1285;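 active = inhibition above a set limit, derived from the sample mean plus 3 SD, cut at about 45% in these data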
BaF3 tox: reduces parental Ba/F3 cell viability, JAK2V617F counter-screen; CellTiter-Glo ATP luminescence; inhibition, % at 5.6 µM; actives 1.1% (n = 220,000); AID 1486;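 active = inhibition above a per-campaign cutoff, the mean inhibition of all tested compounds plus 3 SD, cut at about 27% in these data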;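 note: 0% = DMSO wells and 100% = JAK Inhibitor I control wells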
aSyn UTR inh: 5' untranslated region of α-synuclein, MLPCN primary screen; alpha-synuclein 5'UTR reporter, inhibitor activity; inhibition, % (tested at 7.5 µM); actives 0.82% (n = 300,000); AID 1813; in the data active = inhibition above about 60%;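 note: H4 neuroglioblastoma cells stably carrying SNCA 5'UTR luciferase fusion; 0% = DMSO wells and 100% = positive control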
IEC-6 tox: IEC-6 cytotoxicity, counter-screen for KLF5 inhibitors; luminescence viability; inhibition, % at 5 µM; actives 0.78% (n = 290,000); in the data active = inhibition above about 22%;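 note: 0% = plate median of test compound wells and 100% = cytotoxic reference compound wells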
KLF5 inh: suppresses KLF5 promoter-driven expression; actives 0.23% (n = 290,000); AID 1700; DLD-1 KLF5 promoter-luciferase reporter, luminescence; inhibition, % at 5 µM;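 active = inhibition above a per-plate limit of that plate's mean compound inhibition plus 3 SD, cut at about 60% in these data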;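 note: 0% = DMSO wells and 100% = LY294002 at 200 µM; higher means less KLF5 promoter-driven luciferase light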
Ba/F3 V617F tox: lowers viability of Ba/F3 cells expressing EpoR and JAK2V617F | actives 1.1% (n = 220,000) | ATP luminescence | inhibition, % at 5.6 µM;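 active = inhibition above the campaign mean plus 3 SD over all tested compounds, cut at about 24% in these data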;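 note: cytokine-independent growth of Ba/F3 cells driven by EpoR plus mutant JAK2; 0% = DMSO-treated cells and 100% = JAK inhibitor I control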
Active calls of the source: *; · = not tested or not shown.

SMILES	APP transl inh	BaF3 tox	aSyn UTR inh	IEC-6 tox	KLF5 inh	Ba/F3 V617F tox
COc1ccc(CNC(=O)CN2CCN(c3ccccc3O)CC2)cc1OC	·	·	4.5	2.8	-4.0	·
COc1ccc2nc(NC(=O)c3ccccc3C(=O)O)sc2c1	·	·	5.1	1.6	-19.3	·
O=C(COc1ccccc1-c1ccccc1)N/N=C/c1ccc2ccccc2c1	96.3*	4.1	-59.2	-1.6	-11.3	-1.2
Cn1c2ccccc2c(=O)c2cc(C#CC3(O)CCCCC3)ccc21	·	·	76.9*	10.8	59.3	·
CCCOc1ccc(/C=C/C(=O)Nc2ccc([N+](=O)[O-])cc2)cc1	-9.2	10.4	68.0*	3.7	4.2	-0.3
O=C(Nc1cnn(Cc2c(Cl)cccc2Cl)c1)C(c1ccccc1)c1ccccc1	77.8*	7.0	13.4	-7.3	-28.0	-0.9
CN1CCN(CCCNC(=O)c2ccc3c(Cl)c4c(nc3c2)CCCC4)CC1	·	·	-17.9	-4.5	-22.7	·
C/C(=N\NC(=O)c1nnn(-c2nonc2N)c1CN(C)c1ccccc1)c1ccccn1	·	·	88.4*	38.4*	62.0*	·
Cc1ccc(-c2nc(Nc3cccc(O)c3)c3ccccc3n2)cc1	·	·	13.3	-1.7	-24.9	·
Fc1ccc(NC(=S)N2CCc3ccccc3C2)c(F)c1	7.6	39.4*	-48.9	2.3	-3.4	14.8
O=C(/C=C/c1ccccc1)NC(=S)NNC(=O)c1cnccn1	·	6.9	86.6*	-2.0	-16.8	-2.9
CCc1ccc(C(=O)/C=C/c2ccc([N+](=O)[O-])o2)cc1	53.7*	2.0	-151.3	-0.5	0.2	-3.0
CS(=O)(=O)Nc1cccc(-c2cnc3ccccc3n2)c1	·	·	-153.0	-2.7	-125.4	·
O=C(Oc1ccc(C(=S)N2CCOCC2)cc1)c1cccc(Cl)c1	·	·	4.8	7.5	-5.0	·
COc1ccc(-c2nc(CN3CCC(C(=O)N4CCOCC4)CC3)c(C)o2)cc1C	·	·	22.1	-0.3	-48.5	·
O=C(NC1CCCN(C2Cc3ccccc3C2)C1)c1ccc(F)cc1Cl (configuration not stated)	·	·	-0.6	-7.3	-24.3	·
CCOC(=O)c1c(C)[nH]c2cc(Br)c(O)cc12	54.6*	7.9	-92.3	2.6	1.1	-1.6
CCCCCCc1cc2cc(C(=O)Nc3cccc(OC)c3)c(=O)oc2cc1O	-6.7	3.4	62.8*	2.0	5.2	-1.1
CCOC(=O)C1CCN(CCC(=O)Nc2ccc(Br)c(C)c2)CC1	·	·	14.2	-0.8	-15.9	·
COc1ccc(C2=[N+](C)CCn3cccc32)c(OC)c1	2.1	67.4*	-6.3	7.3	-3.6	76.7*
Cc1cc(C)c(/C=N/NC(=O)c2nnn(-c3nonc3N)c2CN2CCC(C)CC2)c(C)c1	·	·	0.9	-4.7	-5.5	·
COc1ccccc1C1c2ccc3ccccc3c2Oc2ncn(CCN(C)C)c(=N)c21 (configuration not stated)	·	·	-11.2	15.4	-13.8	·
N#Cc1sc(NCc2ccccn2)nc1Cl	·	·	9.5	-7.4	-13.7	·
O=C(N/N=C\c1c(O)ccc2ccccc12)c1ccc(S(=O)(=O)N2CCCCC2)cc1	85.8*	8.9	114.4*	-3.9	-9.2	-3.2
CCCCn1c2c(c(=N)c3ccccc31)CCC2	·	60.8*	17.5	3.1	-9.7	71.3*
SMILES	APP transl inh	BaF3 tox	aSyn UTR inh	IEC-6 tox	KLF5 inh	Ba/F3 V617F tox
COc1ccc(NC(=O)c2ccccn2)cc1OC	-43.8	5.9	-88.0	-0.1	-58.3	0.2
CCN(CC)CCN(C(=O)c1cc2c(ccc3ccccc32)oc1=O)c1nc2cc3c(cc2s1)OCCO3	·	·	78.2*	-7.7	-84.1	·
Cc1ccc(NC(=O)CSCc2cc(=O)n3ccsc3n2)cc1	·	·	0.9	-2.0	-47.9	·
CCc1ccc(S(=O)(=O)/N=C2\C=CC(=O)c3ccccc32)cc1	35.3	4.4	-21.8	6.7	-3.1	-2.3
CN1C2C=C3C(C#N)=C(N)C(C#N)(C#N)[C@H](c4c(F)cccc4F)[C@H]3C1CC2 (some centres not stated)	47.1*	4.4	20.5	3.3	-8.6	3.2
O=S1(=O)CCC(NC(=S)NC2CCS(=O)(=O)C2)C1 (configuration not stated)	12.3	39.4*	20.4	0.6	-8.8	52.0*
CN(C)c1ccc2c(c1)OC(N)=C(C#N)C2c1cccc(F)c1 (configuration not stated)	95.1*	1.6	68.0*	1.9	-25.1	-3.4
Cc1ccc(O)c(C2=NNC(c3ccc(Cl)cc3)C2)c1 (configuration not stated)	·	4.3	-127.6	-9.7	-43.5	-4.8
CC(=O)/C(N=Nc1c(C)n(C)n(-c2ccccc2)c1=O)=C(\C)O	78.6*	-2.0	-1.9	-4.0	-24.1	-1.1

Screens from PubChem BioAssay.
